Test results reported in PubChem BioAssay AID651604 (The Scripps Research Institute Molecular Screening Center, 2012).
About 1,400 (93%) of roughly 1,500 compounds were called active. Cut-off read from the data, not from the text of the source: active = inhibition above about 9.5%; inactive = the rest. So high a share suggests a set chosen from earlier hits. These entries were drawn from the full list.

Test: PGV04 antibody small-molecule binding – biochemical, TR-FRET, distinct HIV envelope site, counter-screen for PG9 antibody binder project (AID 651604)
Details: TR-FRET PGV04 antibody-gp120 binding, at 6.7 µM, active compounds read high

Row | SMILES | inhibition
1 | N#CC1=C(N)Oc2c(c(=O)oc3ccccc23)C1c1ccccc1OC(=O)c1cccs1 (configuration not stated) | 28% (active)
2 | CCN(CC)C(=O)c1ccc(NC(=O)c2sccc2-c2ccccc2)cc1 | 25.4% (active)
